Results from the supplement of paper PMC8975748.
Where a name gives a salt, the structure may show the parent alone.

Tested on: Saccharomyces cerevisiae BY4741 SeMeCo community
Assay: z-score of subpopulation abundance vs DMSO median, subpopulation auxotrophic for LUM; higher = larger share of this subpopulation than in DMSO controls
Details: 10 µM; 24 h; SM minimal medium; subpopulation (auxotrophy): LUM
Method: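 Fluorescent four-plasmid SeMeCo (self-establishing metabolically cooperating S. cerevisiae BY4741 community; plasmids pH-mRuby2, pL-mWasabi, pU-eCFP, pM-TagRFP657) was grown 24 h in minimal SM medium with each Selleck FDA-approved drug at 10 µM in 384-well plates. Cells were fixed and imaged by high-content confocal microscopy. For each auxotrophic subpopulation (and the prototroph), a z-score gives the deviation from the DMSO vehicle-control population median.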

Row | Structure (SMILES) | z-score of subpopulation abundance
1 | NC(=NCCCCCCN=C(N)N=C(N)Nc1ccc(Cl)cc1)N=C(N)Nc1ccc(Cl)cc1 [Chlorhexidine?2HCl] | 2.03
2 | C=CC[C@@H]1/C=C(\C)C[C@H](C)C[C@H](OC)[C@H]2O[C@@](O)(C(=O)C(=O)N3CCCC[C@H]3C(=O)O[C@H](/C(C)=C/[C@@H]3CC[C@@H](O)[C@H](OC)C3)[C@H](C)[C@@H](O)CC1=O)[C@H](C)C[C@@H]2OC [Tacrolimus (FK506)] | 1.93
3 | CCCCCCCCCCCCCCCCOP(=O)([O-])OCC[N+](C)(C)C [Miltefosine] | 20.4
4 | CC/C(=C(\c1ccccc1)c1ccc(OCCN(C)C)cc1)c1ccccc1 [Tamoxifen Citrate] | 0.58
5 | N#Cc1ccc2[nH]cc(CCCCN3CCN(c4ccc5oc(C(N)=O)cc5c4)CC3)c2c1 [Vilazodone] | 0.72
6 | CC1(C)S[C@@H]2[C@H](NC(=O)Cc3ccccc3)C(=O)N2[C@H]1C(=O)O [Benzylpenicillin potassium] | 0.72
7 | O=C(O)CCC(=O)Nc1ccc(S(=O)(=O)Nc2nccs2)cc1 [Succinylsulfathiazole] | -0.95
8 | CCCC(=O)OCOC(=O)C1=C(C)NC(C)=C(C(=O)OC)C1c1cccc(Cl)c1Cl (stereo not given) [Clevidipine Butyrate] | -4.1
9 | Cc1c(Nc2ncccc2C(=O)O)cccc1C(F)(F)F [Flunixin Meglumin] | -0.14
10 | Cc1onc(-c2ccccc2)c1C(=O)N[C@@H]1C(=O)N2[C@@H]1SC(C)(C)[C@@H]2C(=O)O [Oxacillin sodium monohydrate] | 0.47
11 | CN(C)C(=O)COC(=O)Cc1ccc(OC(=O)c2ccc(NC(=N)N)cc2)cc1 [Camostat Mesilate] | -0.84
12 | CCN1CC(CCN2CCOCC2)C(c2ccccc2)(c2ccccc2)C1=O (stereo not given) [Doxapram HCl] | -0.43
13 | C=C[C@]1(C)C[C@@H](OC(=O)CS[C@@H]2C[C@H]3CC[C@@H](C2)N3C)[C@]2(C)[C@H](C)CC[C@]3(CCC(=O)[C@H]32)[C@@H](C)[C@@H]1O [Retapamulin] | 0.62
14 | N#CC(c1ccc(Cl)cc1)c1c(Cl)cc(-n2ncc(=O)[nH]c2=O)cc1Cl (stereo not given) [Diclazuril] | -0.7
15 | CN[C@@H]1[C@@H](O[C@H]2O[C@H](CO)[C@@H](N)[C@H](O)[C@H]2O)OC2C[C@@H](N)[C@@H](O[C@H]3[C@H](O)[C@@H](O)[C@H](N)C[C@@H]3N)OC2[C@@H]1O (stereo not given in full) [Apramycin Sulfate] | 0.97
16 | O=C(N[C@H](CO)[C@H](O)c1ccc([N+](=O)[O-])cc1)C(Cl)Cl [Chloramphenicol] | 0.23
17 | CC1=C(C(=O)O)N2C(=O)[C@@H](NC(=O)[C@H](N)c3ccc(O)cc3)[C@H]2SC1 [Cefadroxil hydrate] | -0.5
18 | CN(C)CCn1nnnc1SCC1=C(C(=O)O)N2C(=O)[C@@H](NC(=O)Cc3csc(N)n3)[C@H]2SC1 [Cefotiam hydrochloride] | 1.11
19 | CCn1cc(C(=O)O)c(=O)c2cc(F)c(N3CCNCC3)nc21 [Enoxacin] | 0.62
20 | C[C@@H](c1nc(-c2ccc(C#N)cc2)cs1)[C@](O)(Cn1cncn1)c1cc(F)ccc1F [Isavuconazole] | 7.48

Row | Structure (SMILES) | z-score of subpopulation abundance
21 | c1ccc(C2CN3CCSC3=N2)cc1 (stereo not given) [Tetramisole HCl] | 0.46
22 | CCCCNC(=O)NS(=O)(=O)c1ccc(C)cc1 [Tolbutamide] | -1
23 | COc1ccc(C(Cl)=C(c2ccc(OC)cc2)c2ccc(OC)cc2)cc1 [Chlorotrianisene] | 0.76
24 | C[N+]1(C)[C@@H]2CC[C@H]1C[C@@H](OC(=O)C(O)c1ccccc1)C2 (stereo not given in full) [Homatropine Methylbromide] | -0.14
25 | O=C(Nc1cccc(C2=NCCN2)c1)Nc1cccc(C2=NCCN2)c1 [Imidocarb dipropionate] | -0.67
26 | O=C(Nc1c(Cl)cncc1Cl)c1ccc(OC(F)F)c(OCC2CC2)c1 [Roflumilast] | -0.56
27 | C[C@@H](c1ncncc1F)[C@](O)(Cn1cncn1)c1ccc(F)cc1F [Voriconazole] | 5.58
28 | OCCOCCN1CCN(C2=Nc3ccccc3Sc3ccccc32)CC1 [Quetiapine Fumarate] | 0.86
29 | C/C=C1\[C@H]2C=C(C)C[C@]1(N)c1ccc(=O)[nH]c1C2 [(-)-Huperzine A (HupA)] | -0.73
30 | CO/N=C(\C(=O)N[C@@H]1C(=O)N2C(C(=O)O)=C(CSc3nc(C)c(CC(=O)O)s3)CS[C@H]12)c1csc(N)n1 [Cefodizime Sodium] | -0.74
31 | O=C1OC(CN2CCOCC2)CN1/N=C/c1ccc([N+](=O)[O-])o1 (stereo not given) [Furaltadone HCl] | -0.33
32 | COCCCOc1ccnc(C[S+]([O-])c2nc3ccccc3[nH]2)c1C (stereo not given) [Rabeprazole] | 0.63
33 | CN(C)CCOc1ccc(/C(=C(/CCCl)c2ccccc2)c2ccccc2)cc1 [Toremifene Citrate] | 0.81
34 | C=CC1=C(C(=O)O)N2C(=O)[C@@H](NC(=O)/C(=N\OCC(=O)O)c3csc(N)n3)[C@H]2SC1 [Cefixime] | -1.01
35 | O=C1c2cccc3c2[C@H](CCC3)CN1[C@@H]1CN2CCC1CC2 [Palonosetron] | 0.34
36 | C[C@H]1COc2c(N3CCN(C)CC3)c(F)cc3c(=O)c(C(=O)O)cn1c23 [Levofloxacin hydrate] | 1.66
37 | Cc1c(C)c2c(c(C)c1O)CCC(C)(CCCC(C)CCCC(C)CCCC(C)C)O2 (stereo not given) [Vitamin E] | -0.41
38 | COc1cc(NS(=O)(=O)c2ccc(N)cc2)nc(OC)n1 [SulfadiMethoxine sodium] | -0.37
39 | C[N+](C)(C)CCO.[Cl-] [Choline Chloride] | 0.75
40 | Clc1ccc(COC(Cn2ccnc2)c2ccc(Cl)cc2Cl)c(Cl)c1 (stereo not given) [Miconazole] | 0.67
